According to PubChem BioAssay AID1159580 (chemical genetic matrix, 2015):
Hit rate of the full screen: of about 5,500 compounds, about 2,000 (36%) were called active. About 18% were inconclusive and are not listed. Cut-off read from the data, not from the text of the source: active = normalized growth mostly below about 0.91 (no sharp cut-off); inconclusive = no clear call, values can overlap the other calls; inactive = mostly above about 0.92. The list shows a part of the results.

Experiment: chemical genetic growth profiling, strain panel (AID 1159580);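 note: tested at 20 µM; growth read once vehicle control cultures reached saturation at 30 °C; 1 = growth at the plate median or of vehicle wells; lower values mean less growth of the strain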
Settings: growth OD

Measured: normalized growth

CC(NCCc1ccc(O)cc1)C(O)c1ccc(O)cc1 (centres undefined)
inactive: S. cerevisiae deletion strains, locus YJR043C, strain POL32, hits give low values 0.992 | S. cerevisiae deletion strains, locus YJR066W, strain TOR1, hits give low values 0.948 | S. cerevisiae deletion strains, locus YKL009W, strain mrt4, hits give low values 0.977 | S. cerevisiae deletion strains, locus YKL068W, hits give low values 0.985 | S. cerevisiae deletion strains, locus YKL085W, strain MDH1 (second series), hits give low values 0.984 | S. cerevisiae deletion strains, locus YKL085W, strain MDH1, hits give low values 0.984 | S. cerevisiae deletion strains, locus YKL160W, strain elf1, hits give low values 0.966 | S. cerevisiae deletion strains, locus YKL190W, strain CNB1, hits give low values 0.998 | S. cerevisiae deletion strains, locus YKR001C, strain vps1, hits give low values 0.987 | S. cerevisiae deletion strains, locus YKR026C, strain gcn3, hits give low values 0.985 | S. cerevisiae deletion strains, locus YKR091W, strain srl3, hits give low values 0.985 | S. cerevisiae deletion strains, locus YLL001W, strain dnm1, hits give low values 0.981 | S. cerevisiae deletion strains, locus YLL026W, hits give low values 0.999 | S. cerevisiae deletion strains, locus YLL041C, strain sdh2, hits give low values 0.983 | S. cerevisiae deletion strains, locus YLR027C, strain aat2, hits give low values 0.983 | S. cerevisiae deletion strains, locus YLR039C, strain RIC1, hits give low values 1.02 | S. cerevisiae deletion strains, locus YLR058C, strain SHM2, hits give low values 0.988 | S. cerevisiae deletion strains, locus YLR102C, strain apc9, hits give low values 0.98 | S. cerevisiae deletion strains, locus YLR113W, strain HOG1, hits give low values 1.01 | S. cerevisiae deletion strains, locus YLR221C, strain rsa3, hits give low values 1.03 | S. cerevisiae deletion strains, locus YLR258W, strain gsy2, hits give low values 0.954 | S. cerevisiae deletion strains, locus YLR262C, strain YPT6 (second series), hits give low values 0.993 | S. cerevisiae deletion strains, locus YLR262C, strain YPT6, hits give low values 0.977 | S. cerevisiae deletion strains, locus YLR268W, strain sec22, hits give low values 0.975 | S. cerevisiae deletion strains, locus YLR320W, strain mms22, hits give low values 0.987 | S. cerevisiae deletion strains, locus YLR330W, strain CHS5, hits give low values 0.987 | S. cerevisiae deletion strains, locus YLR342W, strain FKS1 (second series), hits give low values 0.984 | S. cerevisiae deletion strains, locus YLR342W, strain FKS1, hits give low values 0.974 | S. cerevisiae deletion strains, locus YLR357W, strain rsc2, hits give low values 0.916 | S. cerevisiae deletion strains, locus YLR370C, strain arc18, hits give low values 0.95 | S. cerevisiae deletion strains, locus YLR371W, strain rom2, hits give low values 0.975 | S. cerevisiae deletion strains, locus YLR384C, strain iki3, hits give low values 0.975 | S. cerevisiae deletion strains, locus YLR418C, strain cdc73, hits give low values 0.969 | S. cerevisiae deletion strains, locus YML016C, strain PPZ1, hits give low values 0.986 | S. cerevisiae deletion strains, locus YML032C, strain rad52, hits give low values 0.976 | S. cerevisiae deletion strains, locus YML120C, strain ndi1, hits give low values 1.02 | S. cerevisiae deletion strains, locus YML124C, strain tub3, hits give low values 0.99 | S. cerevisiae deletion strains, locus YMR058W, strain fet3, hits give low values 0.988 | S. cerevisiae deletion strains, locus YMR078C, strain ctf18, hits give low values 0.986 | S. cerevisiae deletion strains, locus YMR125W, strain sto1, hits give low values 0.98 | S. cerevisiae deletion strains, locus YMR129W, hits give low values 1.01 | S. cerevisiae deletion strains, locus YMR205C, strain PFK2, hits give low values 1 | S. cerevisiae deletion strains, locus YMR223W, strain ubp8, hits give low values 0.976 | S. cerevisiae deletion strains, locus YMR231W, strain pep5, hits give low values 0.997 | S. cerevisiae deletion strains, locus YMR307W, strain GAS1, hits give low values 0.891 | S. cerevisiae deletion strains, locus YNL067W, strain RPL9B, hits give low values 1.01 | S. cerevisiae deletion strains, locus YNL071W, strain lat1, hits give low values 0.993 | S. cerevisiae deletion strains, locus YNL128W, strain TEP1, hits give low values 0.962 | S. cerevisiae deletion strains, locus YNL183C, strain NPR1, hits give low values 0.959 | S. cerevisiae deletion strains, locus YNL209W, strain ssb2, hits give low values 0.961 | S. cerevisiae deletion strains, locus YNL233W, strain BNI4, hits give low values 1 | S. cerevisiae deletion strains, locus YNL248C, strain rpa49, hits give low values 0.921 | S. cerevisiae deletion strains, locus YNL250W, strain rad50, hits give low values 0.974 | S. cerevisiae deletion strains, locus YNL271C, strain bni1, hits give low values 0.973 | S. cerevisiae deletion strains, locus YNL298W, strain CLA4, hits give low values 0.981 | S. cerevisiae deletion strains, locus YNL307C, strain MCK1, hits give low values 0.987 | S. cerevisiae deletion strains, locus YNL322C, strain KRE1 (second series), hits give low values 0.985 | S. cerevisiae deletion strains, locus YNR049C, strain mso1, hits give low values 0.977 | S. cerevisiae deletion strains, locus YNR052C, strain pop2, hits give low values 0.985 | S. cerevisiae deletion strains, locus YOL006C, strain TOP1, hits give low values 1.02 | S. cerevisiae deletion strains, locus YOL012C, strain htz1 0.994 | S. cerevisiae deletion strains, locus YOL147C, strain pex11, hits give low values 0.983 | S. cerevisiae deletion strains, locus YOR001W, strain rrp6, hits give low values 1.03 | S. cerevisiae deletion strains, locus YOR061W, strain CKA2, hits give low values 0.984 | S. cerevisiae deletion strains, locus YOR069W, strain VPS5, hits give low values 0.99 | S. cerevisiae deletion strains, locus YOR070C, strain gyp1, hits give low values 0.976 | S. cerevisiae deletion strains, locus YOR080W, strain dia2, hits give low values 0.977 | S. cerevisiae deletion strains, locus YOR083W, strain WHI5, hits give low values 0.935 | S. cerevisiae deletion strains, locus YOR106W, strain vam3, hits give low values 0.99 | S. cerevisiae deletion strains, locus YOR136W, strain idh2, hits give low values 0.993 | S. cerevisiae deletion strains, locus YOR144C, strain elg1, hits give low values 0.987 | S. cerevisiae deletion strains, locus YOR184W, strain ser1, hits give low values 0.978 | S. cerevisiae deletion strains, locus YOR231W, strain MKK1, hits give low values 1 | S. cerevisiae deletion strains, locus YOR265W, strain rbl2, hits give low values 0.985 | S. cerevisiae deletion strains, locus YOR270C, strain vph1, hits give low values 1.01 | S. cerevisiae deletion strains, locus YOR290C, strain snf2, hits give low values 0.912 | S. cerevisiae deletion strains, locus YOR316C, strain cot1, hits give low values 0.984 | S. cerevisiae deletion strains, locus YPL051W, strain arl3, hits give low values 0.978 | S. cerevisiae deletion strains, locus YPL078C, strain atp4, hits give low values 0.946 | S. cerevisiae deletion strains, locus YPL106C, strain sse1, hits give low values 0.969 | S. cerevisiae deletion strains, locus YPL240C, strain hsp82, hits give low values 0.995 | S. cerevisiae deletion strains, locus YPL241C, strain CIN2, hits give low values 0.992 | S. cerevisiae deletion strains, locus YPL256C, strain CLN2, hits give low values 1.01 | S. cerevisiae deletion strains, locus YPR119W, strain clb2, hits give low values 0.986 | S. cerevisiae deletion strains, locus YPR141C, strain kar3, hits give low values 0.969 | S. cerevisiae deletion strains, locus YPR163C, strain tif3, hits give low values 0.982 | S. cerevisiae deletion strains, locus YPR167C, strain met16, hits give low values 0.972 | S. cerevisiae deletion strains, strain wtn01, hits give low values 0.976 | S. cerevisiae strains, strain wild type, hits give low values 0.989
